Compounds without any hit were thinned out: in the full panel of roughly 83,000, 20% have a hit.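 The endpoint reported here, percent growth, reads 100 for growth as untreated, 0 for no net growth and -100 for all cells dead.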 Unmarked numbers belong to inactive results. The source made the active and inactive calls. The calls were made as follows: active = growth percent below 10; inactive = the rest.

This test concerns HL-60(TB) leukemia. The test can be described thus: NCI-60 one-dose screen, 48 h (100 = growth as untreated, 0 = no growth, -100 = all killed). As to conditions: 10 µM unless noted.
Turning to `O=C1c2c(c3c4cc(Br)ccc4[nH]c3c3ccc4ccccc4c23)C(=O)N1CCO`, the growth is 96.7%.

`O=c1nc(Nc2ccc([N+](=O)[O-])cc2O)sc2ccccc12`: the growth was -13.3% (active). Regarding `CC(C)(O)c1cncc(-c2ccc3ncc(C#N)c(N4CCc5cc(F)c(Cl)cc54)c3c2)c1`, the growth was 11.5%. The figure for `Cc1ccc(NC2=C(Cl)C(=O)c3nc(C)ccc3C2=O)c(C)c1` is -14.8% (active); for `O=C(c1ccc(O)cc1)[C@@H]1CN[C@@]2(C(=O)Nc3ccccc32)[C@H]1c1ccc(F)cc1` it is 95.4%. The figure for `CCCCCCCn1cc2c(N[C@H](C)c3ccccc3)ncnc2n1` is 117%.

As to `Cc1ccc(C)c(NC2=C(Cl)C(=O)c3nc(C)ccc3C2=O)c1`, the growth is -25.8% (active). The same measure for `CN1CCN(c2ccc(/C=N/n3cnc4oc(-c5ccccc5)cc4c3=N)cc2)CC1`: 121%; for `O=C(CCCCCCN1CC(=O)N2[C@@H](c3cccc(Cl)c3)c3[nH]c4ccccc4c3C[C@H]2C1=O)NO`: 8.21% (active). As to `C#CCOc1ccc(/C=N/Nc2nc(-c3cc(Cl)ccc3Cl)cs2)cc1`, the growth is 91%. The figure for `Oc1[nH]c2ccc(Cl)cc2c1N=Nc1nc(N=Nc2c(O)[nH]c3ccc(Cl)cc23)nc(N2CCCCC2)n1` is 71.5%; for `O=C1Nc2ccccc2Oc2ccc(S(=O)(=O)CC3CO3)cc21` (stereo not given) it is 0.252% (active); for `CC(=O)Nc1ccc(NC(=O)Nc2cccc(-c3nc(-c4ccc(NC(=O)c5cccnc5)cc4Cl)no3)c2)cc1C(F)(F)F` it is -39.1% (active). The figure for `O=c1c2cc(-c3ccc(F)cc3F)ccc2n(Nc2ccccc2)c(=O)n1-c1cccc(C(F)(F)F)c1` is -45.5% (active); for `Nc1ncc(-c2ccc3ncnc(N4CCc5cc(F)c(Cl)cc54)c3c2)cn1` it is 7.66% (active); for `CS(=O)(=O)c1ccc(-c2nc3ccccn3c2-c2nc3ccc([N+](=O)[O-])cc3[nH]2)cc1` it is 95.7%. The same measure for `C#Cc1nc(C2=C(C)C(O)CC2)cs1` (stereo not given): 94.2%. As to `Clc1ccc(-c2csc(N/N=C/c3nc4ccccc4n3C3CC3)n2)cc1`, the growth was 107%. For `N#Cc1cccc(-c2cc(-c3ccc4c(c3)OCCO4)[nH]n2)c1`, the growth is 6.12% (active). The same measure for `CCOC(=O)c1sc(N)c(C(=O)OCC)c1C`: 38.5%; for `CCOP(=O)(OCC)OC[C@]12CCC(C)(C)CC1C1=CC[C@@H]3[C@@]4(C)CCCNC(C)(C)[C@@H]4CC[C@@]3(C)[C@]1(C)CC2` (stereo not given in full): 34.7%. The same measure for `O=C1c2cc(Br)ccc2-n2c1nc1cc(Br)ccc1c2=O`: 80%; for `Nc1n[nH]c2cccc(C#Cc3cccc(NC(=O)c4cccc(OC(F)(F)F)c4)c3)c12`: 17.7%; for `NC(=O)c1c(NC(=O)c2ccc(F)cc2F)sc2c1CCC(=O)C2`: 34.1%.

As for `CC(C)(C)OC(=O)N1C(=O)c2c(c3c4ccccc4[nH]c3c3ccc4ccccc4c23)C1=O`, the growth was 39.6%. For the molecule `CS(=O)(=O)Nc1cc(-c2ccc3ncc(C#N)c(NCc4ccccc4)c3c2)cnc1Cl`, the growth is -29.2% (active). With `N=c1c2cc(-c3ccccc3)oc2ncn1/N=C/c1ccc(Br)cc1`, the growth is 109%. The figure for `C=C(C)[C@@H]1CC[C@]2(C(=O)ON)CC[C@]3(C)[C@H](CC[C@@H]4[C@@]5(C)C/C(=C/c6ccc(Br)cc6)C(=O)C(C)(C)[C@@H]5CC[C@]43C)[C@@H]12` is 43.6%. Regarding `Cc1nn(-c2ccccc2)cc1/C=N/Nc1nc(Nc2ccccc2)nc(Nc2ccc(S(N)(=O)=O)cc2)n1`, the growth was 4% (active). Regarding `CC1(C)CC[C@]23CC[C@]4(C)[C@H](CC[C@@H]5[C@@]6(C)CC[C@H](N)C(C)(C)[C@@H]6CC[C@]54C)[C@H]2[C@H]1OC3`, the growth was -38.4% (active). The same measure for `Fc1ccc(-c2cc3nc(C(Cl)Cl)nc(-c4ccccc4)n3n2)cc1`: -17.3% (active); for `COc1ccccc1Cn1cc(C#N)c(N)c1C(=O)c1ccc(Br)cc1`: 92.8%; for `NC(=O)c1cccc(C#CCNC[C@H]2C[C@@H](n3ccc4c(Cl)ncnc43)[C@H](O)[C@@H]2O)c1`: 102%. The figure for `CNC(=O)c1cc(-c2ccc(NC(=S)Nc3cccc(C(F)(F)F)c3)cc2)nc2cccnc12` is 109%; for `COc1cc(/C=C2\SC(=O)NC2=O)ccc1OCC(=O)Nc1ccc(C(=O)/C=C/c2cc3ccccc3nc2Cl)cc1` it is 93.7%; for `Cc1ccc(CSC2=C(Cl)CN(c3ccc(Cl)cc3)C2=O)cc1` it is 110%. In the case of `CC(C)SC1=NC(=C(C(=N1)NC2=ClC=CC=C2)C#N)C3=CC=CC=C3`, the growth is 84.5%. The same measure for `Fc1cc(F)cc(NNC(=S)c2ccccc2)c1`: 30.5%; for `CCC/C=C/C=C/C(=O)N[C@@H](Cc1cc(F)cc(F)c1)C(=O)N[C@@H]1C(=O)N2CCC[C@H]2C(=O)N2CCCC[C@H]2C(=O)N[C@@H](C)C(=O)N2C[C@H](C)C[C@H]2C(=O)O[C@H]1C`: 3.76% (active); for `CN(C)CCCNc1c2ccc(Cl)cc2nc2c1oc1ccc(Cl)cc12`: -53.9% (active).
